# Results published in PubChem BioAssay (NCATS).
# Inconclusive results are not listed. A call without a number means that no potency is given here. The source made the active and inactive calls. Calls follow the shape of the dose curve; as a rule, active = well fitted inhibition curve with a large enough effect; inconclusive = small, poorly fitted or top-dose-only effect; inactive = flat fitted curve, though single readings scatter.
# Tests used:
# Assay in all cases: qHTS profiling for inhibitors of Plasmodium falciparum proliferation (AID 504749); also: nearly all actives have a fitted effect of over 60% in size
# Conditions in all cases: P. falciparum in erythrocytes, SYBR Green DNA, 72 h; series mostly up to 28.7 µM
# AA1029 = system: AA1029
# Procedure, shortened: (§1)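 P. falciparum-infected erythrocytes (0.3% parasitemia, 2.5% hematocrit) incubated with compound 72 h at 37 C, 5% CO2. Parasite DNA detected by SYBR Green after lysis, overnight at room temperature; normalised to 0.29 uM artemisinin and DMSO.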
# CP185 = system: CP185
# Procedure, shortened: as §1
# CP191 = system: CP191
# Procedure, shortened: as §1
# CP194 = system: CP194
# Procedure, shortened: as §1
# CP203 = system: CP203
# Procedure, shortened: as §1
# CP215 = system: CP215
# Procedure, shortened: as §1
# CP217 = system: CP217
# Procedure, shortened: as §1
# CP250 = system: CP250
# Procedure, shortened: as §1
# CP252 = system: CP252
# Procedure, shortened: as §1
# CP260 = system: CP260
# Procedure, shortened: as §1
# CP265 = system: CP265
# Procedure, shortened: as §1
# CP266 = system: CP266
# Procedure, shortened: as §1
# CP268 = system: CP268
# Procedure, shortened: as §1
# CP269 = system: CP269
# Procedure, shortened: as §1
# CP297 = system: CP297
# Procedure, shortened: as §1
# CP305 = system: CP305
# Procedure, shortened: as §1
# CP329 = system: CP329
# Procedure, shortened: as §1
# JCK = system: JCK
# Procedure, shortened: as §1
# SC27B = system: SC27B
# Procedure, shortened: as §1
# TAB113 = system: TAB113
# Procedure, shortened: as §1
# Potency is read from the fitted curve at half-maximal effect.
SMILES,Potency (AA1029),Potency (CP185),Potency (CP191),Potency (CP194),Potency (CP203),Potency (CP215),Potency (CP217),Potency (CP250),Potency (CP252),Potency (CP260),Potency (CP265),Potency (CP266),Potency (CP268),Potency (CP269),Potency (CP297),Potency (CP305),Potency (CP329),Potency (JCK),Potency (SC27B),Potency (TAB113)
CC(c1ncncc1F)[C@](O)(Cn1cncn1)c1ccc(F)cc1F (stereo partly specified),inactive,inactive,inactive,inactive,inactive,inactive,inactive,inactive,inactive,inactive,inactive,inactive,inactive,inactive,inactive,inactive,inactive,inactive,inactive,inactive
CC(=O)NC[C@@H]1CN(c2ccc(N3CCOCC3)c(F)c2)C(=O)O1,inactive,inactive,inactive,inactive,inactive,inactive,inactive,inactive,inactive,inactive,inactive,inactive,inactive,inactive,inactive,inactive,inactive,inactive,inactive,inactive
O=c1[nH]c(=O)n(C2C[C@H](O)[C@@H](CO)O2)cc1C(F)(F)F (stereo partly specified),inactive,inactive,inactive,inactive,inactive,inactive,inactive,inactive,inactive,inactive,inactive,inactive,inactive,inactive,inactive,inactive,inactive,inactive,inactive,inactive
COc1cc2c(cc1O)CCN[C@@]21CS[C@H]2c3c(OC(C)=O)c(C)c4c(c3C(COC1=O)N1C2C2c3c(cc(C)c(OC)c3O)CC([C@@H]1O)N2C)OCO4 (stereo partly specified),0.9 nM (active),1.1 nM (active),1 nM (active),1.3 nM (active),0.4 nM (active),0.5 nM (active),3.2 nM (active),4 nM (active),2.5 nM (active),0.9 nM (active),4.5 nM (active),1.5 nM (active),0.5 nM (active),0.5 nM (active),0.5 nM (active),0.5 nM (active),0.5 nM (active),,0.8 nM (active),0.9 nM (active)
COC(=O)C1[C@@H](OC)C(OC(=O)COc2ccc(OC)cc2)C[C@@H]2CN3CCc4c([nH]c5cc(OC)ccc45)[C@H]3C[C@H]12 (stereo partly specified),10000 nM (active),,,,inactive,inactive,11200 nM (active),,,,,inactive,,,inactive,,,inactive,,
COc1cccc2c1C(=O)c1c(O)c3c(c(O)c1C2=O)C[C@@](O)(C(=O)CO)C[C@@H]3OC1CC(N)C(O)C(C)O1 (stereo partly specified),2240 nM (active),2240 nM (active),2240 nM (active),4780 nM (active),4780 nM (active),3790 nM (active),2510 nM (active),2510 nM (active),2510 nM (active),708 nM (active),3980 nM (active),3380 nM (active),3790 nM (active),3380 nM (active),1900 nM (active),3380 nM (active),1900 nM (active),12600 nM (active),2510 nM (active),2510 nM (active)
Cc1ccc(/C=C2/C(=O)C3(C)CCC2C3(C)C)cc1 (stereo unspecified),inactive,inactive,inactive,inactive,inactive,inactive,inactive,inactive,inactive,inactive,inactive,inactive,inactive,inactive,,inactive,inactive,inactive,inactive,inactive
Nc1nc2[nH]cc(CCc3ccc(C(=O)NC(CCC(=O)O)C(=O)O)cc3)c2c(=O)[nH]1 (stereo unspecified),,,158 nM (active),3790 nM (active),,601 nM (active),56.2 nM (active),251 nM (active),158 nM (active),126 nM (active),,,,,239 nM (active),,1200 nM (active),5620 nM (active),,
O=c1ccn(C2OC(COP(=O)(O)OC3C(CO)OC(n4ccc(=O)[nH]c4=O)C3O)C(O)C2O)c(=O)[nH]1 (stereo unspecified),inactive,inactive,inactive,inactive,inactive,inactive,inactive,inactive,inactive,inactive,inactive,inactive,inactive,inactive,inactive,inactive,inactive,inactive,inactive,inactive
Cc1ccc(Nc2ncccc2C(=O)O)cc1C,inactive,inactive,inactive,inactive,inactive,inactive,inactive,inactive,inactive,inactive,inactive,inactive,inactive,inactive,inactive,inactive,inactive,inactive,inactive,inactive
CCC(=O)OC1C(N(C)C)CC(C)O[C@H]1O[C@H]1[C@H](C)[C@@H](O[C@H]2CC(OC)[C@@H](O)C(C)O2)[C@H](C)C(=O)O[C@@H](CC)[C@](C)(O)[C@@H](O)[C@H](C)C(=O)[C@@H](C)C[C@]1(C)O (stereo partly specified),,,,inactive,inactive,,,,,inactive,,inactive,inactive,,,inactive,,inactive,inactive,inactive
Nc1ncn(C2C[C@H](O)[C@@H](CO)O2)c(=O)n1 (stereo partly specified),inactive,inactive,inactive,inactive,inactive,,inactive,inactive,inactive,inactive,inactive,,inactive,inactive,,inactive,inactive,inactive,inactive,inactive
C[C@]12CCC(=O)C=C1[C@@H]1C[C@H]1[C@H]1[C@@H]3[C@@H]4C[C@H]4[C@@]4(CCC(=O)O4)[C@@]3(C)CC[C@@H]12,inactive,inactive,inactive,,inactive,,inactive,inactive,inactive,inactive,inactive,inactive,inactive,inactive,inactive,inactive,inactive,inactive,inactive,inactive
C=CC1CN2CCC1CC2[C@@H](O)c1ccnc2ccc(OC)cc12 (stereo partly specified),282 nM (active),501 nM (active),224 nM (active),536 nM (active),426 nM (active),478 nM (active),501 nM (active),891 nM (active),355 nM (active),355 nM (active),355 nM (active),953 nM (active),536 nM (active),601 nM (active),757 nM (active),478 nM (active),953 nM (active),2000 nM (active),891 nM (active),355 nM (active)
CC(=O)N1CC(O)CC1C(=O)O (stereo unspecified),inactive,inactive,inactive,inactive,inactive,inactive,inactive,inactive,inactive,,inactive,inactive,inactive,inactive,inactive,inactive,inactive,inactive,inactive,
CNC1CCc2cc(OC)c(OC)c(OC)c2-c2ccc(OC)c(=O)cc21 (stereo unspecified),inactive,inactive,inactive,inactive,inactive,inactive,inactive,inactive,inactive,inactive,inactive,inactive,inactive,inactive,inactive,inactive,inactive,inactive,inactive,inactive
C=C1C(n2cnc3c(=O)[nH]c(N)nc32)C[C@H](O)[C@H]1CO (stereo partly specified),inactive,,inactive,inactive,,inactive,inactive,,inactive,,inactive,inactive,,inactive,inactive,,inactive,inactive,inactive,inactive
C[C@H](CN1c2ccccc2Sc2cccnc21)N(C)C,7940 nM (active),11200 nM (active),,,13500 nM (active),9530 nM (active),,,11200 nM (active),8910 nM (active),,,,,15100 nM (active),,,,8910 nM (active),12600 nM (active)
CCOC(=O)C(CCc1ccccc1)NC(C)C(=O)N1Cc2cc(OC)c(OC)cc2CC1C(=O)O (stereo unspecified),,inactive,inactive,,inactive,inactive,,inactive,inactive,inactive,inactive,inactive,inactive,inactive,10700 nM (active),inactive,inactive,,7080 nM (active),inactive
